Assay results published in the supplement of paper PMC12340641.
Counter-ions that a name gives are not always drawn.

Tested on: HEK293FT dCK*-IKZF1
Test: relative growth recovery (pomalidomide 10 uM = 100%, DMSO = 0%); higher = more growth rescue (IKZF1 fusion degradation)
Details: compound concentration: 5 uM; AraC concentration: 0.3 uM; overnight pretreatment + 4 days AraC
How it was run: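 HEK293FT cells stably expressing a dCK*-IKZF1 fusion (300/well, 384-well) received 5 μM compound 2 h after seeding. After overnight at 37 °C they received a nucleoside suicide substrate at 0.3 μM plus medium for 4 days. On day 5, Hoechst 33342-stained nuclei were counted by whole-well imaging. Growth recovery was normalised per plate to a reference degrader (100%) and vehicle (0%); values are means of duplicates run on different days.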

SMILES | relative growth recovery
CCn1c(=O)[nH]c2cc(Cl)c(Cl)cc21 | -1.89%
O=C1Nc2ccc(Cl)cc2[C@@](C#CC2CC2)(C(F)(F)F)O1 [Efavirenz] | 2.08%
CC(C)(C)c1ccc(C(O)CCCN2CCC(C(O)(c3ccccc3)c3ccccc3)CC2)cc1 (stereo not drawn) | -1.42%
Cc1ccccc1/N=N/c1ccc(NC(=O)c2ccnn2C)c(C)c1 | -0.005%
Oc1c(Cl)cc(Cl)c(Cl)c1Cc1c(O)c(Cl)cc(Cl)c1Cl | 0.025%
COC(=O)Nc1ccc(-c2nc(N3CCOCC3)c3cnn(C4CCN(C(=O)OC)CC4)c3n2)cc1 | -2.33%
CC/C(=C(\c1ccc(O)cc1)c1ccc(OCCN(C)C(=O)COCCOCCOCCOc2cccc(C(=O)c3csc([C@@H]4CCCN4C(=O)[C@@H](NC(=O)[C@H](C)NC)C4CCCCC4)n3)c2)cc1)c1ccccc1 | -11.5%
O=C(O)C(O)Cc1ccc(O)c(O)c1 (stereo not drawn) [Sodium Danshensu] | -0.76%
Oc1c(I)cc(I)c(O)c1I [riodoxol] | -3.17%
NC(=O)c1cn([C@@H]2O[C@H](CO)[C@@H](O)[C@H]2O)c2ncnc(N)c2c1=O | -1.56%
O=c1c(O)c(-c2ccc(O)c(O)c2)oc2cc(O)cc(O)c12 [quercetin] | -2.98%
Cc1cc(C)nc(NS(=O)(=O)c2ccc(NC(=S)NC(=O)COc3ccc(Br)cc3Cl)cc2)n1 | 1.03%
Nc1nc2c(ccc3ccccc32)s1 | 0.375%
c1ccc2c(c1)CCC[C@H]2Nc1nc2ccccc2[nH]1 | -0.405%
O=c1[nH]c(=O)n([C@H]2C[C@H](O)[C@@H](CO)O2)cc1F | -9.89%
Cc1cc2nc3ccc(N(C)C)cc3[s+]c2cc1N | -13.5%
Nc1ccc(-c2nc3ccc(-c4nc5ccc(N)cc5[nH]4)cc3[nH]2)cc1 | -2.58%
CO[C@H]1O[C@@H]2O[C@@]3(C)CC[C@H]4[C@H](C)CC[C@@H]([C@H]1C)[C@@]24OO3 [Artemether] | -4.6%
CC(O)(C(=O)Nc1ccc(S(=O)(=O)c2ccccc2)cc1)C(F)(F)F (stereo not drawn) | 0.77%

SMILES | relative growth recovery
COc1cc([C@@H]2c3cc4c(cc3C(O[C@@H]3O[C@@H]5CO[C@@H](c6cccs6)OC5[C@H](O)[C@H]3O)C3COC(=O)[C@@H]32)OCO4)cc(OC)c1O (stereo partly drawn) | -13.1%
CSc1ccc2c(c1)N(CCC1CCCCN1C)c1ccccc1S2 (stereo not drawn) [Thioridazine HCl] | -2.37%
COc1ccc(-c2nc3cc(C4=NNC(=O)CC4C)ccc3[nH]2)cc1 (stereo not drawn) [Pimobendan (Vetmedin)] | -0.495%
CN1CCN(C2=Nc3ccccc3Sc3ccc(Cl)cc32)CC1 [Clothiapine] | 0.605%
Oc1c(CN2CCCC2)cc(COCc2ccccc2)c2cccnc12 | -13.4%
CSc1nc2cc(Cl)c(Oc3cccc(Cl)c3Cl)cc2[nH]1 | 0.015%
CC(C)(C)CC(C)(C)c1ccc(OCCOCC[N+](C)(C)Cc2ccccc2)cc1 | -0.695%
CO[C@H]1/C=C/O[C@@]2(C)Oc3c(C)c(O)c4c(O)c(c(/C=N/N5CCN(C)CC5)c(O)c4c3C2=O)NC(=O)/C(C)=C\C=C\[C@H](C)[C@H](O)[C@@H](C)[C@@H](O)[C@@H](C)[C@H](OC(C)=O)[C@@H]1C | -2.5%
C=C1/C(=C\C=C2/CCC[C@]3(C)[C@@H]([C@H](C)/C=C/[C@H](C)C(C)(C)O)CC[C@@H]23)C[C@@H](O)C[C@@H]1O [Ercalcitriol] | 6.62%
CNCC(O)c1ccc(O)c(O)c1 (racemic) [DL-Adrenaline] | -4.26%
O=C1C=Cc2cc(Br)ccc2C1=O [bonaphthone] | -2.85%
Cc1coc2c1C(=O)C(=O)c1c-2ccc2c1CCCC2(C)C [Tanshinone IIA (Tanshinone B)] | 0.345%
CC(=O)N(O)[C@@H]1c2cc(C#N)ccc2OC(C)(C)[C@H]1O | -2.73%
CCCCCCCCCCCCCCCC[N+](C)(C)Cc1ccccc1 [Benzyldimethylhexadecylammonium chloride hydrate] | -4.92%
Cc1cc(Nc2ncc(Cl)c(Nc3ccccc3S(=O)(=O)C(C)C)n2)c(OC(C)C)cc1C1CCN(CC(=O)NCCNc2cccc3c2C(=O)N(C2CCC(=O)NC2=O)C3=O)CC1 (stereo not drawn) | 24.8%
Cc1ccc(S(=O)(=O)c2ccc([N+](=O)[O-])o2)cc1 | -12.9%
NC(=O)NC(=O)Cc1ccccc1 | -2.01%
C=C1CCC2[C@](C)(CO)[C@H](O)CC[C@@]2(C)[C@@H]1C/C=C1/C(=O)OC[C@H]1O (stereo partly drawn) [Andrographolide] | -5.34%
CN1C(=O)/C(=C2/C(=O)Nc3ccccc32)c2ccccc21 [Meisoindigo] | -3.15%
